Source: PubChem (several laboratories)
A selection: hits, their analogues and other compounds. The true share with any hit is near 4%.
HIF-2a block: HIF-2a inhibition | inhibition, % at 18.8 µM | AID 624352 | 786-0 RCC cells HIF-2a reporter, luciferase luminescence, overnight | 0.72% of 360,000 active;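 active means inhibition of the luminescence signal of 40% or more relative to plate controls, in a single-dose primary screen at 18.75 µM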
MITF TRPM1 inh: inhibitors of MITF-driven TRPM1 promoter in melanoma cells. SK-MEL-5 TRPM1 promoter luciferase, 24 h. inhibition, % at 12.5 µM. 0.83% of 330,000 active. AID 488899;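 active means mean inhibition across replicates of 60% or more, whatever share of single replicates reaches that level; inconclusive means some that reach 60%, reason not given; inactive means mean inhibition across replicates below 60%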
TROY signal inh: blocks TROY-dependent signaling in reporter cells. Q293 LMP1-TROYcd NF-kB luciferase reporter, 4 h. inhibition, % at 10 µM. 0.98% of 360,000 active. AID 1347056;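 active means compounds whose plate-normalised and pattern-corrected inhibition of the luciferase reporter signal at the single screening dose is 50% or more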
LMP1 NFkB inh: inhibitors of Epstein-Barr LMP1-induced NF-kappaB reporter | LMP1-induced NF-kappaB luciferase reporter cells, luminescence | inhibition, % at 12.5 µM | 0.69% of 350,000 active | AID 504558; in the data active means inhibition above about 41%; inconclusive means no clear call, values can overlap the other calls;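 further: 0% = neutral control wells and 100% = reference inhibitor control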
Peg3 promoter: reduces Peg3 promoter-driven luciferase expression in HeLa; HeLa PEG-Prom luciferase reporter, luminescence, overnight; inhibition, % at 20 µM; 1.7% of 360,000 active;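 active means inhibition of at least 50% at 20 µM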
TWEAK Fn14 block: TWEAK-Fn14 signaling inhibition. 2% of 360,000 active. AID 1159606. inhibition, % at 10 µM. TWEAK-stimulated Fn14 reporter cells, luciferase luminescence, 8 h; in the data active means inhibition above about 50%
* = called active by the depositor; ? = inconclusive; · = no result shown.

SMILES | HIF-2a block | MITF TRPM1 inh | TROY signal inh | LMP1 NFkB inh | Peg3 promoter | TWEAK Fn14 block
COc1cccc(NC(=O)COc2coc(CN3CCc4ccccc4C3)cc2=O)c1 | 0 | -3 | 2 | 1 | 8 | -12
Nc1c(CNCc2nnn(Cc3ccccc3)c2N)nnn1Cc1ccccc1 | 6 | · | -10 | 4 | -3 | 21
Cn1c(NCCN2CCCC2)nc2cc(-c3ccccc3)sc2c1=O | -64 | · | -62 | · | -11 | -34
COc1cccc(C(C)(O)c2nc(-c3cccc(C#N)c3)cs2)c1 (stereo not given) | 8 | · | 22 | · | 12 | 52*
COc1ccc(N2C(=O)C(Cl)=C(NCc3ccccc3)C2=O)cc1 | -28 | -1 | -58 | 65* | -2 | -1
CC12CCC(=O)C=C1CCC1C2CCC2(C)C1CC1C3C(=O)N(Cc4ccccc4)C(=O)C3CC(=O)C12 (stereo not given) | 13 | -10 | 14 | -3 | 27 | 7
O=C1N(c2ccccc2C(F)(F)F)O[C@]1(c1ccccc1)C1CCCC1 | 5 | 17 | 0 | 0 | 77* | 10
Cn1c(=O)c2c(ncn2CCOC(=O)C(C)(C)Oc2ccc(Cl)cc2)n(C)c1=O | 2 | · | 10 | 0 | 2 | 11
Nc1nc(N)nc(-c2cc(Cl)ccc2Cl)n1 | -2 | -1 | -4 | 84* | 1 | -32
C1CCC(C(CC2CCCCN2)C2CCCCC2)CC1 (stereo not given) | -25 | 81* | -4 | -6 | 104* | -12
O=C1NC2CCCCC2C(=O)N1OS(=O)(=O)c1ccccc1 (stereo not given) | 12 | -3 | 3 | 0 | 51* | 2
O=C(COC(=O)c1cccc(-n2cnnn2)c1)c1ccc(F)c(F)c1 | -21 | · | -29 | -8 | -94 | -13
CCCCCCSc1ccc([C@H]2N[C@@](Cc3ccccc3)(C(=O)OC)[C@H]3C(=O)N(C)C(=O)[C@@H]23)cc1OC | -76 | -1 | -46 | 7 | -30 | 10
COc1ccccc1/C=C1\SC(=S)N(CCC(=O)N2CCN(C)CC2)C1=O | 11 | 7 | -10 | 0 | 7 | 3
O=C1[C@H]2[C@@H](c3ccccc3)N[C@]3(CCCN(Cc4ccc(C(F)(F)F)cc4)C3=O)[C@H]2C(=O)N1Cc1ccccc1 | -10 | · | 11 | 6 | 37 | 33
NC(=S)NN=Cc1nccc2c(C(F)(F)C(F)(F)C(F)(F)F)cccc12 | -89 | · | -58 | 82* | 37 | 22
